# VDR inh – inhibitors of human vitamin D receptor; 0.93% of 400,000 active; VDR-SRC2-3 peptide fluorescence polarization, 2 h; AID 504847; Potency, µM, inactives show max response, negative = inhibition, hits mostly inhibitors; P11473; further: on the % scale 0 is the no-effect control and ±100 the full control effect
#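 Compounds are added to VDR with labelled SRC2-3 coactivator peptide and held 2 h at room temperature. Inhibition of the VDR–peptide interaction is then read as a change in fluorescence polarization.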
# USP1 inh – blocks the human USP1/UAF1 deubiquitinase complex. Potency, µM (titrated, usually from 57.1 µM), inactives show at the top dose activity change, negative = inhibition, actives largely listed as inhibitors. recombinant USP1/UAF1, Ub-Rhodamine cleavage fluorescence. 0.23% of 390,000 active; further: on the % scale 0 is the no-effect control and ±100 the full control effect; nearly all actives have a fitted effect of over 60% in size
#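 USP1/UAF1 complex (1 nM) preincubated 15 min at room temperature with compound, then Ub-Rho substrate (150 nM final) added. Kinetic fluorescence at 480/540 nm over 6 reads at 60 s intervals; 50 mM HEPES pH 7.8, 0.5 mM EDTA, 0.1 mg/ml BSA, 1 mM TCEP, 0.01% Tween-20.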
# EPAC2 antagonist – antagonists of human EPAC2; Q8WZA2; EPAC2 GEF exchange of Rap1B-BODIPY-GDP, fluorescence; Potency, µM (highest dose often 114 µM), for the others: at the top dose activity, negative = inhibition, actives largely listed as inhibitors; 0.18% of 360,000 active; further: on the % scale 0 is the no-effect control and ±100 the full control effect; nearly all actives have a fitted effect of over 45% in size
# Target sequence (Q8WZA2 whole entry, looked up): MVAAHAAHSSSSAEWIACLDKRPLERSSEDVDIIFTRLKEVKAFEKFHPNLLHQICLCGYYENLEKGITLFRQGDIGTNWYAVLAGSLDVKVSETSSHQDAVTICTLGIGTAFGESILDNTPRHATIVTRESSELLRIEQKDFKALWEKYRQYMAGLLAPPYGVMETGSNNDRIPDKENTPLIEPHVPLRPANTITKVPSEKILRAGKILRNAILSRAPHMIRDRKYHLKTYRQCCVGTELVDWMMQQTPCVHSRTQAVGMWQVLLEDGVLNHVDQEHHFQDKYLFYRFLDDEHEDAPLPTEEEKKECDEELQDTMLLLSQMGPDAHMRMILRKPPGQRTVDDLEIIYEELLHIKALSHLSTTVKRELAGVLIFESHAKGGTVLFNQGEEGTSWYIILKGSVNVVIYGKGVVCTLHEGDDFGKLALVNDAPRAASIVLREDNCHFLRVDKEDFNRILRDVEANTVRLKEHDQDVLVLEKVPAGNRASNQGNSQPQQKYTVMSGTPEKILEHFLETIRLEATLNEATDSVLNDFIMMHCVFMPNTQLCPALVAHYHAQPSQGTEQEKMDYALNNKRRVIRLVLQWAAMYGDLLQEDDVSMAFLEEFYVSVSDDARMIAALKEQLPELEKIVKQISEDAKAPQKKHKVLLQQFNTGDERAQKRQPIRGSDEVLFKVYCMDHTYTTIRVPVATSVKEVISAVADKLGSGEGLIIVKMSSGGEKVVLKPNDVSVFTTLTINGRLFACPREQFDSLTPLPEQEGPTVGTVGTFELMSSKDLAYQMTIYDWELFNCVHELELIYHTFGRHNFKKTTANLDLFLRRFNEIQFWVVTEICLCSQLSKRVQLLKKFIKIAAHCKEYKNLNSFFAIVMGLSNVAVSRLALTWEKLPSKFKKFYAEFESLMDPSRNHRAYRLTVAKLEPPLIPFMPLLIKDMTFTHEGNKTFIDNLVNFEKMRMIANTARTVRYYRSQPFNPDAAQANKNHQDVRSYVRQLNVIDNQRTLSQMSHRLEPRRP
# EPAC1 antag – antagonists of human EPAC1; O95398; EPAC1 GEF assay, Rap1b-BODIPY-GDP exchange fluorescence; Potency, µM (highest dose often 115 µM), without a hit: at the top dose activity change, negative = inhibition, usual class: inhibitors; 0.14% of 360,000 active;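 further: plate controls were vehicle for no effect and positive control for full effect; nearly all actives have a fitted effect of over 50% in size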
# EPAC1 ag – EPAC1 (human) agonism; 0.073% of 360,000 active; EPAC1 agonist qHTS, biochemical assay; response scale: 100% = response to 6.5 mM cAMP; Potency, µM (top dose mostly 154 µM), for inactives: at the top dose activation, actives largely listed as activators; O95398; further: nearly all actives have a fitted effect of over 60% in size
#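 Read-out is the fluorescence drop as BODIPY-GDP leaves Rap1B (480 nm excitation, 540 nm emission), recorded every 5 minutes over 30 minutes. Reactions held 100 nM EPAC1, 250 nM Rap1B–BODIPY-GDP and 50 uM GDP, with 6.5 mM cAMP setting full activation.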
# EPAC2 agonist – EPAC2 (human) agonism; 0.079% of 360,000 active; AID 720711; EPAC2 activation, biochemical qHTS; response scale: 100% = 6.5 mM cAMP response; Q8WZA2; Potency, µM (series often up to 154 µM), for inactives: at the highest dose activation, usual class: activators; further: nearly all actives have a fitted effect of over 50% in size
#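 Fluorescence exchange assay: 100 nM EPAC2 with 250 nM RAP1B-BODIPY-GDP and 50 uM GDP; compounds tested as a concentration-titration series (qHTS). Loss of Rap1-bound BODIPY-GDP fluorescence read at 480/540 nm; data normalized to 6.5 mM cAMP.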
# VDR confirm – inhibits human vitamin D receptor, primary hit validation. Potency, µM, most hits filed as inhibitors. 89% of 840 active. VDR-coactivator inhibition assay, qHTS confirmation. shares compounds with VDR inh
# VDR FP – confirmation of human VDR-coactivator binding inhibitors, fluorescein label; shares compounds with VDR inh; Potency, µM (highest dose often 57.1 µM), for inactives: at the top dose activity change, negative = inhibition, most hits filed as inhibitors; 48% of 840 active; VDR-coactivator binding, fluorescein fluorescence polarization
# VDR bla – VDR (human) inhibition, cell-based beta-lactamase validation | shares compounds with VDR inh | 23% of 840 active | VDR beta-lactamase reporter cells, FRET ratio; cells co-treated with VDR agonist LG190178 | Potency, µM (doses to about 46.1 µM), for the others: top-dose activity change, negative = inhibition, hits mostly inhibitors; further: on the % scale 0 is the no-effect control and ±100 the full control effect
# VDR cytotox – counter-screen for vitamin D receptor inhibitors: cytotoxicity. shares compounds with VDR inh. cytotoxicity counter-screen, cell viability, qHTS. Potency, µM (titrated, usually from 48.3 µM), for inactives: at the highest dose activity change, negative = cytotoxicity, hits mostly cytotoxic. 18% of 840 active. AID 602204;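 further: plate controls were DMSO for no effect and high-concentration cycloheximide for full effect; nearly all actives have a fitted effect of over 75% in size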
# An asterisk follows results filed as active; ? = inconclusive; nt = no result shown. Most compounds without a hit are left out; they make up all but 1.2% or so of the library. The call rests on the fitted dose curve; in most records, active means well fitted curve in the direction sought with a large enough effect; inconclusive means small, poorly fitted or top-dose-only effect, or another doubt; inactive means no such curve, though single readings can be large; an effect the other way counts as inactive or inconclusive. Potency means the concentration at half of the fitted maximal effect.
SMILES,VDR inh,USP1 inh,EPAC2 antagonist,EPAC1 antag,EPAC1 ag,EPAC2 agonist,VDR confirm,VDR FP,VDR bla,VDR cytotox
COc1ccc(-c2cc(C(F)(F)F)nc(SCCC(=O)Nc3cc(C)ccc3O)n2)cc1,-19%,-20%,nt,nt,nt,nt,nt,nt,nt,nt
COC(=O)N[C@@H](/C=C/c1ccccc1)/C(C(=O)OC)=C(\C)NCc1ccccc1,-19%,nt,nt,nt,nt,nt,nt,nt,nt,nt
CC(=O)NC1=CC(=O)c2nonc2C1=O,56µM*,nt,nt,nt,nt,nt,2.5*,2.5µM*,2.9µM*,3.8µM*
O=C1NN(c2ccccc2)C(=O)/C1=C/c1ccc(Sc2ccc(Cl)cc2)o1,79µM*,4%,-9%,-23%,-1%,-2%,?,?,-5%,nt
CCCCCC1C(=O)N2C=C(c3ccccc3)c3ccccc3N2C1=O (stereo unspecified),22µM*,-16%,-15%,-4%,6%,3%,4.7*,4µM*,26%,3%
O=[N+]([O-])c1cccc(S(=O)(=O)NCCNS(=O)(=O)c2cccc([N+](=O)[O-])c2)c1,-1%,nt,nt,nt,nt,nt,nt,nt,nt,nt
COC(=O)N1CCC2(CCCN(C(c3ccccc3)c3ccccc3)C2)CC1,-20%,nt,nt,nt,nt,nt,nt,nt,nt,nt
O=C(/C=C/c1ccc([N+](=O)[O-])cc1)c1cccs1,?,-18%,1%,-5%,3%,6%,?,7.1µM*,?,-9%
Cc1ccc(NN2C(=O)C=C(c3ccccc3)C2=O)cc1,25µM*,-21%,-5%,-3%,9%,15%,8.4*,?,?,-2%
O=C(CSc1nc2ccsc2c(=O)n1Cc1ccccc1F)NCc1ccccc1Cl,-4%,?,nt,nt,nt,nt,nt,nt,nt,nt
O=C(/C=C/c1ccc(Cl)cc1)c1cccnc1,25µM*,-16%,4%,0%,-4%,10%,6*,5.6µM*,23%,7%
CCc1ccc(NC(=O)CC2C(=O)N(c3cccc(C)c3)C(=O)N2Cc2cccs2)cc1 (stereo unspecified),5%,-9%,nt,nt,nt,nt,nt,nt,nt,nt
CCOC(=O)c1[nH]cc(-c2ccccc2)c1N1CCOCC1,22µM*,-19%,-2%,-1%,0%,-13%,21*,?,14%,?
Cc1ccc(C(c2cc(Cl)c3cccnc3c2O)N2CCN(C)CC2)cc1 (stereo unspecified),45µM*,-19%,1%,?,5%,-17%,19*,?,-28%,?
O=C(Oc1oc(-c2ccco2)nc1C=Nc1ccccc1)c1ccco1,28µM*,-2%,-3%,1%,17%,4%,6*,?,?,-10%

# Assay outcomes deposited in PubChem by National Center for Advancing Translational Sciences (NCATS).
